Screening results from PubChem BioAssay.
Hits are enriched below; roughly 0.45% of the tested compounds scored in any of these assays.
FMDV FLuc – FMDV antiviral activity by firefly signal | FMDV antiviral cell assay, firefly luciferase signal | Potency, µM (series often up to 57.5 µM), without a hit: top-dose activity change, negative = inhibition, most hits filed as inhibitors | hit rate 0.23% among 120,000 | AID 1745856; further: nearly all actives have a fitted effect of over 60% in size
FMDV RLuc – FMDV antiviral activity by Renilla signal | Potency, µM (top dose mostly 57.5 µM), for the others: at the top dose activity change, negative = inhibition, hits mostly inhibitors | AID 1745857 | hit rate 0.32% among 120,000 | FMDV replicon cells, Renilla luciferase signal; further: nearly all actives have a fitted effect of over 55% in size
The depositor's hits bear a star; u = inconclusive; [ ] = another dose, or the depositor's remark. The call rests on the fitted dose curve. On the % scale 0 is the no-effect control and ±100 the full control effect; potency means the concentration at half of the fitted maximal effect.

SMILES	FMDV FLuc	FMDV RLuc
COC(=O)C1CN(Cc2ccc(OC)cc2)CCS(=O)(=O)N1Cc1ccc(Cl)cc1 (stereo not drawn)	0%	0%
O=C(NCc1cccc(Cl)c1)c1cc2ccc3cccnc3c2[nH]1	26%	22%
COC(=O)c1ccccc1NC(=O)c1cccc(N2CCCN(Cc3ccc(Cl)cc3)C2=O)c1	3%	0%
O=C(CSCc1coc(-c2ccc(Cl)cc2)n1)N1CCCCC1	-13%	20µM*
O=c1cc(CN2CCN(c3ccc(F)cc3)CC2)c2cc(Cl)c(O)cc2o1	14%	-3%
CCc1ccc(Nc2c3c(nc4ccccc24)CCC3)cc1	25µM*	u
C=CCNc1nc2c(c(=O)n(C)c(=O)n2C)n1Cc1ccc(Cl)cc1	14µM*	13µM*
Cc1c(Oc2ccc(C#N)c(C#N)c2)cccc1Oc1ccc(C#N)c(C#N)c1	2.2µM*	2.5µM*
CCOC(=O)c1sc(-c2ccc3c(c2)OCO3)cc1NC(=O)c1cnccn1	0%	-14%
OCCN(CCO)CC(O)COc1ccc2ccccc2c1 (stereo not drawn)	53%	2%
Cn1c(=O)c2c(ncn2Cc2ccc(Cl)c(Cl)c2)n(C)c1=O	-28%	u
CC(C)CNC(=O)c1cc2cc(N(C)S(C)(=O)=O)ccc2s1	44%	u
CC1CCCCC1NC(=S)NN (stereo not drawn)	0%	25%
Cc1ccc(S(=O)(=O)N2CCN(C(=O)c3cc4cc(C)ccc4nc3C)CC2)cc1	14%	3%
CCN(C(=O)c1cc2sc3ccccc3c2s1)c1ccccc1	16%	43%
N#Cc1ccccc1CON=C1CCC2(CC1)OCCO2	193%	16%
CCCCCOc1ccc(C(=O)O)cc1	0%	12%
CC(=O)N1c2c(cc(Br)cc2S(=O)(=O)Nc2ccc(OC(F)(F)F)cc2)CC1C (stereo not drawn)	u	190%
CC(C)c1ccc(C(=O)COC(=O)c2ccc(N3CCOCC3)nc2)cc1	17%	20%
COc1cc(OC)cc(-c2cc3nc(C)c(CCC(=O)NCc4ccccc4)c(C)n3n2)c1	u	-12%
CCCOc1ccc(C(=O)Nc2ccc(NC(=O)c3ccc(Br)cc3)cc2)cc1	7%	-8%
O=C(Nc1ccc(F)c(Cl)c1)c1ccc2c(Cl)c3c(nc2c1)CCC3	111%	23%
CCN1C(=O)C(NC(=O)C(=O)NCc2cccnc2)c2cc(Cl)ccc21 (stereo not drawn)	24%	23%
COc1ccc(NC(=O)c2c(NCc3cccs3)sc3c2CCCC3)cc1	2%	8.9µM*
O=C(N/N=C/c1c(Cl)cccc1Cl)c1cccs1	0%	57%
SMILES	FMDV FLuc	FMDV RLuc
O=[N+]([O-])c1ccc(/C=C/c2ccccc2)cc1	31%	8%
CCCC(C#N)NC(=O)Cc1c[nH]c2ccccc12 (stereo not drawn)	-4%	2%
Cc1cccc(NC(=O)Cn2c(C)cc3ccccc32)c1	-14%	-19%
CCCCn1c(=O)[nH]c(=O)c2c1nc(CSc1nnnn1C)n2CCC	-8%	1%
COc1ccc(-c2nc(CS(=O)(=O)CC(=O)NCc3cccnc3)c(C)o2)cc1	13%	6%
CCCCOCCCNC(=O)CCC(=O)NC1CCCC(C)C1C (stereo not drawn)	5%	-1%
COc1cc(C2CC(=O)Nc3nc(N4CCCCC4)sc32)cc(OC)c1OC (stereo not drawn)	125%	112%
CCCOc1ccc(C(=O)Nc2ccc(-c3cc4ccccc4oc3=O)c(C)c2)cc1	7.9µM*	4.5µM*
O=C(Cn1c(=O)oc2cc(S(=O)(=O)N3CCCCCC3)ccc21)NCc1ccccc1Cl	28µM*	u
CC(Sc1nnc(-c2c[nH]c3ccccc23)o1)C(=O)NC(=O)NC1CCCCC1 (stereo not drawn)	24%	90%
Cn1c(=O)c2c(nc(NCCO)n2Cc2ccc(F)cc2)n(C)c1=O	10µM*	7.9µM*
O=C(O)c1cccc(-c2ccc(CNCc3ccccc3)o2)c1	35%	31%
Cc1nc2cc(F)ccc2cc1C(=O)NCc1ccc(C(=O)N2CCCC2)cc1	6.3µM*	2.5µM*
Cc1cccc(C2CCCN2C(=O)c2cc(-c3ccco3)on2)c1 (stereo not drawn)	0%	20%
COc1ccccc1N1CCN(C(=O)C2CCCN(S(=O)(=O)c3ccc4c(c3)CCCN4C(C)=O)C2)CC1 (stereo not drawn)	u	25µM*
CCCCOC(=O)c1ccc(NC(=O)c2ccc3c(c2)CCCN3S(C)(=O)=O)cc1	28µM*	22µM*
Cc1cc(SCC(=O)Nc2ccc(F)c(F)c2F)nc2ccccc12	-5%	-6%
CCOc1ccccc1NC(=O)NCc1ccc2c(c1)CCN2C(=O)c1ccccc1	8.9µM*	7.1µM*
COc1ccc(-c2nc(CNS(=O)(=O)c3ccc(F)cc3)cs2)cc1	-5%	-5%
Clc1cccc(NN=C2c3ccccc3-c3ccccc32)c1	10%	4%
CNC(=O)c1cccc(NC(=O)CSCc2csc(-c3ccc(C(C)C)cc3)n2)c1	u	0%
Cc1ccc(-n2nnnc2Sc2nnnn2-c2ccccc2)c(C)c1	u	25µM*
Cc1cccc(Nc2nc(C(=O)N3CCC(C)CC3)cs2)c1	25µM*	13µM*
c1ccc(Nc2nc(NCc3ccco3)c3ccccc3n2)cc1	-7%	u
Cc1oc(-c2cccs2)nc1CC(=O)Nc1ccccc1Cc1ccccc1	-1%	46%
SMILES	FMDV FLuc	FMDV RLuc
O=c1c2cnc(N3CCc4ccccc4C3)nc2ccn1-c1ccccc1	25µM*	u
C[C@@H](O[C@H]1OCCN(Cc2n[nH]c(=O)[nH]2)[C@H]1c1ccc(F)cc1)c1cc(C(F)(F)F)cc(C(F)(F)F)c1	u	32µM*
CC(C)c1ccc(NC(=O)c2ccc3c(c2)CCCN3S(C)(=O)=O)cc1	u	8.9µM*
CO/C=C(/C(=O)OC)c1ccccc1Oc1cc(Oc2ccccc2C#N)ncn1	u	18µM*
CCOc1ccc(Nc2nc(N3CCOCC3)c3cnn(C)c3n2)cc1	2%	3%
COc1cccc(/C=C/c2nc(C#N)c(N3CCN(Cc4ccccc4)CC3)o2)c1	2%	-9%
COc1ccc(OC(=O)CSc2nnc(-c3ccc(F)cc3)o2)cc1	-10%	-5%
O[C@@H](COc1cccc2ncccc12)CN1CCN(C2c3ccccc3[C@@H]3[C@H](c4ccccc42)C3(F)F)CC1 (stereo partly drawn)	-13%[11.5 µM]	25µM*
O=C(Nc1ccc2ccccc2n1)c1ccc(S(=O)(=O)NC2CC2)cc1	-2%	-4%
CCC(=O)Nc1ccc(-c2csc(NCCN(CC)CC)n2)cc1	5%	-7%
C[C@@H]1O[C@@H](O[C@H]2C[C@@H](O)[C@]3(CO)[C@H]4[C@H](O)C[C@]5(C)[C@@H](C6=CC(=O)OC6)CC[C@]5(O)[C@@H]4CC[C@]3(O)C2)[C@H](O)[C@H](O)[C@H]1O	-69%[11.5 µM]	-76%
CCOc1ccccc1Oc1ccc(CNC(=O)c2nccnc2N)cn1	16µM*	14µM*
C=C(C)COc1ccc2c(C)c(CCC(=O)NCc3ccc(S(N)(=O)=O)cc3)c(=O)oc2c1	4.5µM*	7.1µM*
Fc1ccc(CN2CCCN(Cc3nnsc3Cl)CC2)cc1	-13%	-10%
CCCCCCCCCCCCCCCC[N+](C)(C)Cc1ccccc1	-26%	-14%
O=C1CSc2sc(=S)sc2SC1	0%	26%
O=C(c1cccs1)c1cn(CCOc2ccccc2F)c2ccccc12	21%	7%
COc1ccc(-c2nc(CSCC(=O)NCc3cccnc3)c(C)o2)cc1	14µM*	-14%
